The values below come from PubChem BioAssay AID488832 (National Center for Advancing Translational Sciences (NCATS), 2010).

Inconclusive results are not listed. Active and inactive are the calls of the source. The call rests on the fitted dose curve; in most records, active means well fitted activation curve with a large enough effect; inconclusive means small, poorly fitted or top-dose-only effect; inactive means no such curve, though single readings can be large or run the other way.

This experiment can be described thus: Confirmation Concentration-Response Assay for Enhancers of SMN2 Splice Variant Expression for Further Probe SAR. Conditions: HEK293 SMN2 exon7-luciferase splicing reporter, luminescence, 30-36 h; series mostly up to 46.1 µM. An excerpt:
NIH Chemical Genomics Center [NCGC] NIH Molecular Libraries Probe Production centers Network [MLPCN] MLPCN Grant: R03 MH084179-01 Assay Submitter (PI): Elliot Androphy NCGC Assay Overview: Spinal muscular atrophy (SMA) is caused by insufficient levels of the survival motor neuron protein SMN. The SMN locus on chromosome 5q13 contains two inverted copies of SMN called SMN1 and SMN2 which are 99% identical at the amino acid level. SMN1 is a fully functional protein and SMN2 skips exon 7 90% of the time. Skipping of exon 7 produces non-functional protein product. 10% of the SMN2 protein includes exon 7 and is fully functional. In the SMA disease state, mutations in the SMN1 locus are the cause of the disease state. Because only 10% of SMN2 is of the fully functional form, it is not sufficient to overcome the deficiency produced by the loss of the SMN1 product. A therapy that either increase the amount of SMN2 product made or to increase the inclusion of exon 7 has been proposed for the treatment of SMA. We have designed an assay to identify small molecules that can increase the amount of functional SMN2 product by appending a luciferase reporter gene after the native SMN2 gene, such that inclusion of exon 7 in the expressed product places the luciferase sequence in frame, thus generating functional luciferase enzyme.
NCGC Assay Protocol Summary: This screen utilizes a luciferase reporter gene assay, combining the promoter with the major portion of the native SMN2 cDNA (exons 1 -7, intron 8 , exon 8 fused to luciferase) stably expressed in HEK293 cells. Compounds that increase luciferase signal presumably enhance expression of the functional SMN2 splice variant. Passaging media contained DMEM w/ glutamax (+phenol red) 10% FCS, 1x pen/strep, 200 ug/ml hygro, 1x sodium pyruvate. Assay media contained DMEM w/ glutamax (-phenol red) 10% FCS, 1x pen strep, 1x pyruvate Sequence, Parameter, Value, Description (1) Cells, 5 uL, 2000 cells/well, 1536 TC treated White solid bottom plate (2) Time, 10-12 hours, 37C 5% CO2 (3) Compound, 23 nl, MLSMR Library (4) Control Compound, 23 nL, Sodium butyrate st 4.5mM (final) conc (5) Time, 30-36 hours, 37C 5% CO2 (6) Reagent, 3 ul, One Glo (TM) from Promega (7) Time, 5-15 minutes, Room temp (8) Detector, Viewlux: luminescent read, 60 second integration, high speed 2x binning Keywords: Spinal muscular atrophy, SMA, SMN2, high throughput screening, MLSMR, MLPCN, NIH Roadmap, qHTS and NCGC
As to `CN(C)c1cccc(-c2ncnc(N3CCC(C(N)=O)CC3)n2)c1`, the Potency was 0.772 µM (active).

As for `CCOC(=O)C1CCN(c2nc(-c3ccc(Br)cc3)cs2)CC1`, the Potency was 4.87 µM (active).

Consider `CS(=O)(=O)N1CCN(c2nc(-c3ccc(Br)cc3)cs2)CC1`, for which the Potency result is “inactive”.

Regarding `CN(C)c1cccc(-c2cnc(N3CCC(c4ncc[nH]4)CC3)s2)c1`, the Potency was 3.45 µM (active).

Turning to `NC(=O)C1CCN(c2ncnc(-c3ccc4c(c3)OCCCO4)n2)CC1`, the Potency is 2.44 µM (active).

Consider `O=C(NCCCc1ccccc1)C1CCN(c2nc(-c3ccc(Br)cc3)cs2)CC1`, for which the Potency entry is “inactive”.

As to `O=C(Nc1ccccc1)C1CCN(c2nc(-c3ccc(Br)cc3)cs2)CC1`, the Potency was 1.54 µM (active).

Consider `O=C(Nc1ccccc1)C1CCN(c2ncc(-c3ccc4c(c3)OCCCO4)s2)CC1`, for which the Potency is 0.0487 µM (active).

As for `NC(=O)C1CCN(c2nc(-c3ccccc3)cs2)CC1`, the Potency is 3.07 µM (active).

`NC(=O)C1CCN(c2ncc(-c3ccc4c(c3)OC(F)(F)O4)s2)CC1`: the Potency was 0.194 µM (active).

In the case of `NC(=O)C1CCN(c2nc(-c3ccc(Cl)cc3)cs2)CC1`, the Potency is 1.09 µM (active).

As for `N#Cc1cccc(-c2csc(N3CCC(C(N)=O)CC3)n2)c1`, the Potency entry was “inactive”.

As for `Brc1ccc(-c2csc(N3CCNCC3)n2)cc1`, the Potency entry was “inactive”.

Turning to `NC(=O)C1CCN(c2nc(-c3ccc([N+](=O)[O-])cc3)cs2)CC1`, the Potency is 5.47 µM (active).

As to `CSc1ccc(-c2cnc(N3CCC(C(N)=O)CC3)s2)cc1`, the Potency is 0.031 µM (active).

As for `CC(=O)C1CCN(c2ncc(-c3ccc4c(c3)OCCCO4)s2)CC1`, the Potency result is “inactive”.

On to `CNC(=O)C1CCN(c2nc(-c3ccc(Br)cc3)cs2)CC1`, for which the Potency was 4.87 µM (active).

Regarding `CC(C)(C)OC(=O)NC1CCN(c2nc(-c3ccc(Br)cc3)cs2)CC1`, the Potency result was “inactive”.

As to `Cc1ccc(-c2ccnc(N3CCC(C(N)=O)CC3)n2)cc1`, the Potency was 0.308 µM (active).

Take `NC(=O)C1CCN(c2nccc(-c3ccc4c(c3)OCCO4)n2)CC1`: the Potency was 1.09 µM (active).

On to `NC(=O)C1CCN(c2nc(-c3ccc4c(c3)OCCCO4)cs2)CC1`, for which the Potency is 0.487 µM (active).

For `Cc1cccc(-c2csc(N3CCC(C(N)=O)CC3)n2)c1`, the Potency is 15.4 µM (active).

For `CC(C)Oc1cccc(-c2ccnc(N3CCC(C(N)=O)CC3)n2)c1`, the Potency is 0.154 µM (active).

In the case of `NC(=O)C1CCN(c2nc(-c3ccccc3[N+](=O)[O-])cs2)CC1`, the Potency was 15.4 µM (active).

For the compound `CC(C)Oc1cccc(-c2cnc(N3CCC(C(N)=O)CC3)s2)c1`, the Potency was 0.0688 µM (active).

`NC(=O)C1CCN(c2nnc(-c3ccc4c(c3)OCCCO4)s2)CC1`: the Potency is 0.0972 µM (active).

Regarding `O=S(=O)(c1ccccc1)N1CCN(c2nc(-c3ccc(Br)cc3)cs2)CC1`, the Potency entry was “inactive”.

In the case of `NC(=O)C1CCN(c2nc(-c3ccc(C(F)(F)F)cc3)cs2)CC1`, the Potency is 0.867 µM (active).

Consider `NC(=O)C1CCN(c2nc(-c3ccc4c(c3)OCO4)cs2)CC1`, for which the Potency is 1.37 µM (active).

In the case of `CCOc1ccc(-c2csc(N3CCC(C(N)=O)CC3)n2)cc1`, the Potency was 3.07 µM (active).

Turning to `NC(=O)C1CCN(c2nc(-c3cccc4sc5ccccc5c34)cs2)CC1`, the Potency was 13.7 µM (active).

As to `NC(=O)C1CCN(c2cc(-c3ccc4c(c3)OCCCO4)ncn2)CC1`, the Potency is 6.14 µM (active).

`O=C(NCc1ccccc1)C1CCN(c2nc(-c3ccc(Br)cc3)cs2)CC1`: the Potency result was “inactive”.

Regarding `Cc1cnc(N2CCC(C(N)=O)CC2)nc1-c1cccc(N(C)C)c1`, the Potency entry was “inactive”.

As to `NC(=O)C1CCN(c2ncc(-c3cccc(N4CCCC4)c3)s2)CC1`, the Potency was 0.345 µM (active).

For the compound `NC(=O)C1CCN(c2nc(-c3ccc(N)cc3)cs2)CC1`, the Potency entry is “inactive”.

Regarding `COc1ccccc1-c1csc(N2CCC(C(N)=O)CC2)n1`, the Potency result is “inactive”.

On to `NC(=O)C1CCN(c2ncc(-c3cccc(F)c3)s2)CC1`, for which the Potency was 1.94 µM (active).

As for `CC(=O)N1CCN(c2nc(-c3ccc(Br)cc3)cs2)CC1`, the Potency was 2.44 µM (active).

Take `CS(=O)(=O)c1ccc(-c2csc(N3CCC(C(N)=O)CC3)n2)cc1`: the Potency entry was “inactive”.
